Consider 29 compounds from PubChem BioAssay (Tox21).

“And” between values parts separate entries of the source, which are not always exact repeats. Equal entries are not always repeated. Records with an inconclusive call do not appear. Where a structure was tested more than once in an assay, its records may differ in their call. The source made the active and inactive calls. The call rests on the fitted dose curve; in most records, active means well fitted curve in the direction sought with a large enough effect in the repeat runs; inconclusive means weak or mixed curves; inactive means no such curve, though single readings can be large; an effect the other way counts as inactive or inconclusive.

Test [1] deals with Cytochrome P450 2C19 (Homo sapiens) (UniProt P33261). In words: Cytochrome P450 Family 2 Subfamily C Member 19 (CYP2C19) small molecule antagonists: luciferase reporter qHTS assay (AID 1671197). Further: nearly all actives have a fitted effect of over 65% in size. On activity change, negative = inhibition: series mostly up to about 120 µM. The essentials: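 Light output is proportional to CYP2C19 activity: proluciferin substrate is converted to luciferin, then detected by a luciferin detection reagent that also stops the 1 h, 37C NADPH-driven reaction. Ketoconazole serves as positive control.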
Cytochrome P450 2C19 (Homo sapiens), sequence (P33261 whole entry, looked up): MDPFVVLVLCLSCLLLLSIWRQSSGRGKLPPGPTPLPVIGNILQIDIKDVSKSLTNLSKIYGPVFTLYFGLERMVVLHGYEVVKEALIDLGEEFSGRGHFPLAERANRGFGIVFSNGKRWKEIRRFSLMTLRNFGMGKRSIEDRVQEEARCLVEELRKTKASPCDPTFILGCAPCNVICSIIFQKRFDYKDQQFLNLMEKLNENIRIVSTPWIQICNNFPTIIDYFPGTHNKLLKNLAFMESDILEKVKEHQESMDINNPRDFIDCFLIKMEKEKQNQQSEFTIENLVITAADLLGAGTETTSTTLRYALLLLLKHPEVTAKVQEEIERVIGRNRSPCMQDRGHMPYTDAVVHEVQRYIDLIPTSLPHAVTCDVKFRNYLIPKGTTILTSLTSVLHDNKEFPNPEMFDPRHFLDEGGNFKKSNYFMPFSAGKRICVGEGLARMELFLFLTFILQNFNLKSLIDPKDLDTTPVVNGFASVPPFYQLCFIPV

The target in test [2] is Cytochrome P450 2C9 (Homo sapiens) (UniProt P11712). In words: Cytochrome P450 Family 2 Subfamily C Member 9 (CYP2C9) small molecule antagonists: luciferase reporter qHTS assay (AID 1671198). Further: nearly all actives have a fitted effect of over 50% in size. On activity change, negative = inhibition: series mostly up to about 120 µM. The essentials:
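Enzyme-substrate mix preincubated with compound 10 min at room temperature; reaction started with NADPH regeneration solution, 1 h 37C. Luminescent luciferin product read after 20 min detection reagent.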

The target of test [3] is Cytochrome P450 1A2 (Homo sapiens) (UniProt P05177). In words: Cytochrome P450 Family 1 Subfamily A Member 2 (CYP1A2) small molecule antagonists: luciferase reporter qHTS assay (AID 1671199). Further: nearly all actives have a fitted effect of over 50% in size. On activity change, negative = inhibition: series mostly up to about 120 µM. The essentials:
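Signal from luciferin formed by CYP1A2 from a proluciferin substrate is read as luminescence, expressed in relative luminescence units. Compounds sit with enzyme 10 min, NADPH-driven reaction runs 1 h, all at room temperature.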
Background: A reporter such as luciferase makes a cellular process visible.

Test [4] concerns the target Voltage-gated inwardly rectifying potassium channel KCNH2 (Homo sapiens) (UniProt Q12809). In words: Human Ether-a-go-go-Related Gene (hERG) channel small molecule antagonists: fluorescence cell-based qHTS assay (AID 1671200). Further: nearly all actives have a fitted effect of over 50% in size.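 On activity change, negative = inhibition: hERG-expressing U2OS cells given a thallium stimulus after FluxOR II dye loading; series mostly up to about 77 µM.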 The essentials:
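First, 1000 cells per well are seeded and cultured overnight at 37 C. Next, FluxOR II dye is loaded for 1 h at room temperature, protected from light. After 10 more minutes, stimulus is added and fluorescence is read.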

Test [5] deals with Cytochrome P450 3A4 (Homo sapiens) (UniProt P08684). Kind of test: Cytochrome P450 Family 3 Subfamily A Member 4 (CYP3A4) small molecule antagonists: luciferase reporter qHTS assay (AID 1671201). Further: nearly all actives have a fitted effect of over 50% in size. On activity change, negative = inhibition: series mostly up to about 120 µM. The essentials: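 Enzyme and proluciferin substrate are mixed with test chemicals for 10 min, then NADPH regeneration system drives turnover for 1 h at room temperature. A detection reagent halts the reaction; luminescence after 20 min gives relative activity.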
Cytochrome P450 3A4 (Homo sapiens), sequence (P08684 whole entry, looked up): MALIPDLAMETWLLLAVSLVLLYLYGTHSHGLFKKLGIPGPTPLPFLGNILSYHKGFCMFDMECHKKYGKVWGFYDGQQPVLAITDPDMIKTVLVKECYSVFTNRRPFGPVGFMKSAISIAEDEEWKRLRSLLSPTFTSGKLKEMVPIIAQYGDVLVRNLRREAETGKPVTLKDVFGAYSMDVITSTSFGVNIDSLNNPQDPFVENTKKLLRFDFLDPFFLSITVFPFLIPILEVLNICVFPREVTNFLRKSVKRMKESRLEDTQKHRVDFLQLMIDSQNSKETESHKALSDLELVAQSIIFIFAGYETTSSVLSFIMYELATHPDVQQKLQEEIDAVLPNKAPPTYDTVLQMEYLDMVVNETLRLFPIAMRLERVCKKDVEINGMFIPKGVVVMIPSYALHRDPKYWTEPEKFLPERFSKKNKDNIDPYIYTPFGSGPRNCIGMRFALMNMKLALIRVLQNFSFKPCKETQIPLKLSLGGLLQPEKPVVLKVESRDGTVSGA
On the % scale 0 is the no-effect control and ±100 the full control effect; potency means the concentration at half of the fitted maximal effect.

Cytochrome P450 2C9 (Homo sapiens), sequence (P11712 whole entry, looked up): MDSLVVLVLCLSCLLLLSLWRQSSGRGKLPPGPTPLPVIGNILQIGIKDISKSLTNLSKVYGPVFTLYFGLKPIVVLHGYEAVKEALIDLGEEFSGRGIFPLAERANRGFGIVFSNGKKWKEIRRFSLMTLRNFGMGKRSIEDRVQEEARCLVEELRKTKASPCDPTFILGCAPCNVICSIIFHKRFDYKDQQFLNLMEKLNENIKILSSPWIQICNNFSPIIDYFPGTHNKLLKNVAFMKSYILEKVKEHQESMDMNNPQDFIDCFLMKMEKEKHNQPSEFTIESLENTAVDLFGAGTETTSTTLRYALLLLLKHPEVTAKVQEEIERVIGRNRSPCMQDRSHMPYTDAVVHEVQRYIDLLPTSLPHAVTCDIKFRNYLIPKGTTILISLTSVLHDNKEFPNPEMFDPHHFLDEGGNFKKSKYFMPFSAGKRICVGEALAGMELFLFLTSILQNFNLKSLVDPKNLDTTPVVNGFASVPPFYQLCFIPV
Voltage-gated inwardly rectifying potassium channel KCNH2 (Homo sapiens), sequence (Q12809 whole entry, looked up): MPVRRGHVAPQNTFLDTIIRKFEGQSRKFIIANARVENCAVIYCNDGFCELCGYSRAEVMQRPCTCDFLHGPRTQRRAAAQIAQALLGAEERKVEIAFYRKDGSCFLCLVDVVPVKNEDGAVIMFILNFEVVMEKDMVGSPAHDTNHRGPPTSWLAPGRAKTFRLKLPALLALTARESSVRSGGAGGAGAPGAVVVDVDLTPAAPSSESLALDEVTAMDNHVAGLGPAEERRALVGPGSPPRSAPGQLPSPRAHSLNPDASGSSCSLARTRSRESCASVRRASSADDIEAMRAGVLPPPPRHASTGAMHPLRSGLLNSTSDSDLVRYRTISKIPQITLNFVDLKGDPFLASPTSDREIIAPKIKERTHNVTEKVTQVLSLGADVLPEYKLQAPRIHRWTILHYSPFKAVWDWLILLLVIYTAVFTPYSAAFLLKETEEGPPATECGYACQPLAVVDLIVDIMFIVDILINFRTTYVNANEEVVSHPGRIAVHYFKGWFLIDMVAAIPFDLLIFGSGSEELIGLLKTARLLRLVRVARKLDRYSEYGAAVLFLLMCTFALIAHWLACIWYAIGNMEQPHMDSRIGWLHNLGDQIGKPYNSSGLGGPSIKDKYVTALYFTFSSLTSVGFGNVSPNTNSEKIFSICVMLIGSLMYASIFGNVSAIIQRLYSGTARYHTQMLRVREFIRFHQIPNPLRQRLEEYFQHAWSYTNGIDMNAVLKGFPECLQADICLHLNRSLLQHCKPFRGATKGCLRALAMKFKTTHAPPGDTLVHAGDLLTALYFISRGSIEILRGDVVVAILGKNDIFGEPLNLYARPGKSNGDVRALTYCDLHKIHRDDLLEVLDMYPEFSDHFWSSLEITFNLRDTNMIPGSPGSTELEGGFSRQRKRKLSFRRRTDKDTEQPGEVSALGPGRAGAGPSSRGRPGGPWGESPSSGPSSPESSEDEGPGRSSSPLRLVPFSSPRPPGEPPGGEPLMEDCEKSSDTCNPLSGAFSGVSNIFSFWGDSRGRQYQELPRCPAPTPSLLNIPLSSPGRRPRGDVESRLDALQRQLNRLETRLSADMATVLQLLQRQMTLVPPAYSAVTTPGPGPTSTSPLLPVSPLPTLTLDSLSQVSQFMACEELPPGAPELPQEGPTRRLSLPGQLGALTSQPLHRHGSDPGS
Cytochrome P450 1A2 (Homo sapiens), sequence (P05177 whole entry, looked up): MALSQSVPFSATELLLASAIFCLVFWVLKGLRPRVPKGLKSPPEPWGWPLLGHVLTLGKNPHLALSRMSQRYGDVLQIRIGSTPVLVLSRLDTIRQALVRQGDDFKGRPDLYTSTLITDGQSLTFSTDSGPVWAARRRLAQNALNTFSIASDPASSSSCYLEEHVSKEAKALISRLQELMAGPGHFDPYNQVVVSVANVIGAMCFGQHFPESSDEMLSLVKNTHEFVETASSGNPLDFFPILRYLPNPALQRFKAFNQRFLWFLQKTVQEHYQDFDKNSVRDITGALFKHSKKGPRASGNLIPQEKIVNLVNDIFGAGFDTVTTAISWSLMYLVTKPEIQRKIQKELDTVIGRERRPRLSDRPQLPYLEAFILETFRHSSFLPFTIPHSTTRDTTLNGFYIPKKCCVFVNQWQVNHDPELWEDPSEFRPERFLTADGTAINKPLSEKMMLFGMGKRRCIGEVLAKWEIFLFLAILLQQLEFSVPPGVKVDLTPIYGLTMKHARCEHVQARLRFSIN

Regarding `Cc1cc(-c2ccc(N=Nc3cc(S(=O)(=O)O)c4ccccc4c3N)c(C)c2)ccc1N=Nc1cc(S(=O)(=O)O)c2ccccc2c1N`, the Potency result in test [1], in test [2], in test [3] and in test [5] was “inactive” throughout. For the same compound, the Potency in test [4] is 19.6 µM (active).

As to `CCCNCCC`, the Potency result in test [1], in test [2], in test [3], in test [4] and in test [5] was “inactive” throughout.

With `O=c1oc2cc(O)ccc2c2oc3cc(O)ccc3c12`, the Potency in test [1] is 76.4 µM (active); in test [2], 68.1 µM (active); in test [3], 8.57 µM (active); in test [5], 19.2 µM (active). Further, in test [4], the Potency result was “inactive”.

Regarding `COC(=O)c1ccccc1OC`, the Potency result in test [1], in test [2], in test [4] and in test [5] was “inactive” in each case. The Potency in test [3] was 25.2 µM (active).

As for `COc1c(C)c2c(c(O)c1C/C=C(\C)CCC(=O)OCCN1CCOCC1)C(=O)OC2`, the Potency result in test [1], in test [3] and in test [4] was “inactive” each time. For the same compound, the Potency in test [2] was 13.8 µM (active).

As to `Cc1ccc(C(=O)O)cc1`, the Potency entry in test [1], in test [2], in test [3], in test [4] and in test [5] was “inactive” each time.

As for `CC(C)(C)c1csc(-c2cc3cc(OCc4ccccc4CC(=O)O)ccc3o2)n1`, the Potency entry in test [1], in test [3], in test [4] and in test [5] was “inactive” each time. In addition, the Potency in test [2] is 56.4 µM (active).

In the case of `CN(C)C(=O)COC(=O)Cc1ccc(OC(=O)c2ccc(N=C(N)N)cc2)cc1`, the Potency entry in test [1], in test [2], in test [3], in test [4] and in test [5] was “inactive” each time.

Regarding `COC(=O)c1ccccc1C`, the Potency result in test [1], in test [2], in test [3], in test [4] and in test [5] was “inactive” throughout.

For `C[C@@H](O)[C@H](N)C(=O)O`, the activity change, negative = inhibition was 6.88% [at 23.6 µM] (inactive) in test [1]; 17.9% [at 23.6 µM] (inactive) in test [2]; 12.2% [at 23.6 µM] (inactive) in test [3]; 1.94% [at 15.8 µM] (inactive) in test [4]; 16.7% [at 23.6 µM] (inactive) in test [5].

On to `CC1(C)CCC[C@]2(C)[C@H]3CC(=O)O[C@]3(C)CC[C@@H]12`, for which the Potency in test [1] is 39.9 µM (active); in test [2], 39.9 µM (active); in test [3], 44.8 µM (active); in test [4], 38.9 µM (active); in test [5], 31.7 µM (active).

Take `CCCCCCCCCCCCCC[N+](C)(C)Cc1ccccc1`: the Potency in test [1] is 64.3 µM (active) and 20 mM (active); in test [2], 80.9 µM (active); in test [3] it was 72.1 µM (active) and inactive; in test [4], 993 nM (active) and 1.69 µM (active) and 1000 µM (active). Further, the Potency entry in test [5] is “inactive”.

Take `CCOC(=O)Cn1cccc1-c1nc(-c2ccc(OC)cc2)c(-c2ccc(OC)cc2)s1`: the Potency in test [1] and in test [2] was 3.89 µM (active) each time. Further, the Potency result in test [3] and in test [4] was “inactive” in each case.

Turning to `O=C(O)Cc1ccc2c(c1)C(=O)c1ccccc1CO2`, the Potency entry in test [1], in test [2], in test [3], in test [4] and in test [5] was “inactive” throughout.

As to `O=C1c2ccccc2C(=O)N1SC1CCCCC1`, the Potency in test [1] was 25.2 µM (active) and 39.9 µM (active); in test [2], 3.99 µM (active) and 7.1 µM (active); in test [3] it was 35.5 µM (active) and 35.6 µM (active). Also, the Potency entry in test [5] was “inactive”.

As for `Cl[Si](Cl)(c1ccccc1)c1ccccc1`, the Potency in test [1] was 20.5 µM (active); in test [2] it was 23 µM (active); in test [3] it was 64.8 µM (active); in test [5], 5.14 µM (active). For the same compound, the Potency entry in test [4] was “inactive”.

For `C#Cc1ccc(-c2ccccc2F)cc1`, the Potency in test [1] is 7.76 µM (active); in test [2], 15.5 µM (active). The Potency result in test [4] is “inactive”.

Turning to `O=C(O)c1cc(-c2ccc(F)cc2F)ccc1O`, the Potency entry in test [1], in test [3], in test [4] and in test [5] was “inactive” each time. In addition, in test [2], the Potency was 24.5 µM (active).

As for `C=C(C)c1cccc(C(=C)C)c1`, the Potency result in test [1], in test [2], in test [3], in test [4] and in test [5] was “inactive” in each case.

For `CCCCCCCC`, the Potency entry in test [1], in test [2] and in test [4] was “inactive” each time.

Take `Nc1nc(N)nc(-c2cc(Cl)ccc2Cl)n1`: the Potency result in test [1], in test [2], in test [4] and in test [5] was “inactive” throughout. In test [3], the Potency was 17.4 µM (active).

As to `COc1cc(/C=C/c2ccccc2)oc(=O)c1`, the Potency is 10.4 µM (active) in test [1], 32.8 µM (active) in test [2], 2.93 µM (active) in test [3] and 26.1 µM (active) in test [5]. Besides, the Potency entry in test [4] was “inactive”.

Consider `S=C([S-])NCCNC(=S)[S-].S=C([S-])NCCNC(=S)[S-].[Mn+2].[Zn+2]`, for which the Potency in test [1] was 4.36 µM (active); in test [2], 3.09 µM (active); in test [3], 15.5 µM (active). Further, the Potency result in test [4] and in test [5] was “inactive” each time.

As to `CC(=O)c1ccc(C(C)=O)cc1`, the Potency in test [1] was 64.8 µM (active); in test [3], 28.9 µM (active). The Potency entry in test [2], in test [4] and in test [5] was “inactive” each time.

`CC(=O)CC(=O)Nc1ccc(S(=O)(=O)O)cc1`: the Potency entry in test [1], in test [2], in test [3], in test [4] and in test [5] was “inactive” throughout.

As for `CCCC(=O)OCCc1ccccc1`, the Potency entry in test [1], in test [2], in test [3], in test [4] and in test [5] was “inactive” in each case.

Turning to `Cc1ccc(-c2ccccc2)cc1`, the Potency result in test [1], in test [2], in test [3] and in test [5] was “inactive” each time.

Regarding `Nc1nc2c(ncn2COCCO)c(=O)[nH]1`, the Potency entry in test [1], in test [2], in test [3] and in test [5] was “inactive” throughout.

On to `Nc1cc(Cl)c(O)c(Cl)c1`, for which the Potency in test [1] was 20 µM (active); in test [2], 28.3 µM (active); in test [3] it was 39.9 µM (active); in test [5], 8.94 µM (active). The Potency result in test [4] was “inactive”.
